Compound activity deposited in PubChem by several laboratories.
Compounds with a hit are over-represented: about 3.7% of the library has one in this group of screens.
PfHsp90 set2 – growth inhibition of yeast expressing Plasmodium Hsp90. inhibition, % at 9.4 µM. 310,000 tested, 0.32% active. S. cerevisiae expressing PfHsp90, BacTiter-Glo ATP, 48 h; yeast lacking PDR1 and PDR3 efflux regulators;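 active means every replicate shows inhibition above about 80%, whatever the replicate mean, limit read from the data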
TIM10 inh – growth inhibitors of TIM10 yeast strain; 330,000 tested, 1.4% active; S. cerevisiae TIM10 strain growth, BacTiter-Glo luminescence, 24 h; inhibition, % at 10 µM;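 active means inhibition of 40% or more at the single tested concentration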;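 further: wild-type TIM10 isogenic control strain grown at permissive 25 °C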
tim23-1 inh – growth inhibitors of tim23-1 mutant yeast. S. cerevisiae tim23-1 growth, BacTiter-Glo luminescence, 24 h. inhibition, % at 20 µM. 330,000 tested, 1.3% active;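 active means growth inhibition of the mutant yeast at or above 50%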;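 further: temperature-sensitive mutant grown at 25 °C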
Rce1 inh – inhibitors of yeast Ras-converting enzyme. Q03530. 290,000 tested, 0.27% active. yeast membranes, quenched prenylated peptide cleavage fluorescence. calls only;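 active means fall in fluorescence gain of 50% or more versus controls, with final raw signal at or below 3038400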
Target sequence (Q03530 whole entry, looked up): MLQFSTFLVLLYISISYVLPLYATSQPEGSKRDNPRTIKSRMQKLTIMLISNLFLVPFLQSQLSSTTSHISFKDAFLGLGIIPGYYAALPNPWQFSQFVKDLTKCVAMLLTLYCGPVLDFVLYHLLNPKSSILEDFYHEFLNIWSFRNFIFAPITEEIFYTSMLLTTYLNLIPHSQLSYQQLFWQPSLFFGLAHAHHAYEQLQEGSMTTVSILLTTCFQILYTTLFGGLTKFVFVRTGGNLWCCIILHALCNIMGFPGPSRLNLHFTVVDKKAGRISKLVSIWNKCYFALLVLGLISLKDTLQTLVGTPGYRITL
tim10-1 inh – inhibits growth of tim10-1 mutant yeast | S. cerevisiae tim10-1 ts strain growth, BacTiter-Glo, 24 h | inhibition, % at 20 µM | 330,000 tested, 2.2% active | AID 463190;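 active means inhibition of at least 40%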;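 further: mutant grown at 25 °C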
tim10-1 conf – tim10-1 yeast growth inhibition, confirmed | S. cerevisiae tim10-1 ts strain growth, BacTiter-Glo, 24 h | 7,400 tested, 56% active | inhibition, % at 20 µM | shares compounds with tim10-1 inh | AID 463213;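 active means inhibition of yeast growth at or above a set limit in either of two repeat tests at 20 µM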;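 further: tim10-1 mutant grown at permissive 25 °C to find synthetic lethal compounds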
TIM10 conf – TIM10 yeast growth inhibition, confirmed; shares compounds with TIM10 inh; S. cerevisiae tim10 strain growth, BacTiter-Glo luminescence, 24 h; inhibition, % at 10 µM; 4,600 tested, 63% active; AID 463215;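 active means inhibition of yeast growth at or above a set limit in either of two replicates at 10 µM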; further: this counterscreen used the strain with wild-type TIM10
tim23-1 confirm – tim23-1 yeast growth inhibition, confirmed; inhibition, % at 20 µM; AID 463218; 4,400 tested, 83% active; shares compounds with tim23-1 inh; S. cerevisiae tim23-1 growth, BacTiter-Glo luminescence, 24 h;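 active means inhibition above about 39% in either of two replicate wells at 20 µM, limit read from the data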;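 further: temperature-sensitive tim23-1 mutant grown at 25 °C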
Of the large screens only hits and unclear results are named; the others gave an inactive call (follow-up assays come after a bar, where shown).

Cc1ccc(N2C(=O)CC(Sc3ncn[nH]3)C2=O)cc1C (stereo not given)	TIM10 inh 56.3, tim23-1 inh 76.9, tim10-1 inh 47.0 | tim10-1 conf 53.3 | TIM10 conf 55.3 | tim23-1 confirm 48.6
O=C(Nc1ncc(Cc2ccccc2)s1)c1cccs1	TIM10 inh 51.9, tim23-1 inh 72.1, tim10-1 inh 51.1 | tim10-1 conf 49.8 | TIM10 conf 60.6 | tim23-1 confirm 51.5
CCOC(=O)c1sc(NC(=O)c2ccc(Br)o2)cc1C	none
CCOc1ccc(-n2c(SCC(=O)Nc3ccc4c(c3)OCO4)nc3ccccc3c2=O)cc1	none
O=C(c1ccc2nc(Cc3cccc(Cl)c3)oc2c1)N1CCC(O)CC1	none
CCN(CC)c1ccc2c(c1)oc(=O)c1c(Cl)cc(=O)oc12	TIM10 inh 89, tim23-1 inh 73, tim10-1 inh 78 | tim10-1 conf 82 | TIM10 conf 61 | tim23-1 confirm 81
Cc1ccc2[nH]c(C(=O)O)c(NC(=O)[C@@H]3C[C@@H]3c3ccccc3)c2c1	none
COc1ccc(C(C(=O)NC2CCCC2)N(Cc2cccnc2)C(=O)c2snc(C(N)=O)c2N)cc1OC (stereo not given)	none
Cc1cc(C)c(NC(=O)CN(C)C(=O)CNC(=O)c2cccs2)c(C)c1	none (no result: Rce1 inh)
Cc1ccc(C(=O)O/N=C(\N)c2ccccc2)c(Cl)c1	TIM10 inh 74.4, tim23-1 inh 83.1, tim10-1 inh 71.2 | tim10-1 conf 59.3 | TIM10 conf 80.8 | tim23-1 confirm 86.0
O=C(NCc1cccs1)c1cccnc1Cl	none
N/C(=N\OC(=O)c1ccc([N+](=O)[O-])cc1Cl)c1ccccn1	TIM10 inh 42.0, tim23-1 inh 58.7, tim10-1 inh 53.2 | tim10-1 conf 44.6 | TIM10 conf 52.3 | tim23-1 confirm 64.8
NC(=O)C1Cc2ccccc2CN1S(=O)(=O)c1cccs1 (stereo not given)	none
Cc1ccc(/C=N\NC(=O)CCc2n[nH]c(=O)[nH]c2=O)o1	none
O=C(COC(=O)Cc1ccc(Cl)cc1)NC1CCCC1	none (no result: Rce1 inh)
NC(=O)N=Nc1c2[nH]c3ccccc3nc-2c2ccccc12	TIM10 inh 52.5, tim23-1 inh 55.8, tim10-1 inh 43.8 | tim10-1 conf 44.7 | TIM10 conf 62.4 | tim23-1 confirm 51.9
CC(C)(C)c1cc(-c2nc(N)nc(N)n2)cc(C(C)(C)C)c1	TIM10 inh 41.8, tim23-1 inh 63.9, tim10-1 inh 51.3 | tim10-1 conf 48.7 | TIM10 conf inactive | tim23-1 confirm 61.3
COc1ccc2sc3ccccc3c(=O)c2c1OC	TIM10 inh 52.3, tim23-1 inh 57.7, tim10-1 inh 40.8 | tim10-1 conf 56.8 | TIM10 conf 50.2 | tim23-1 confirm 64.1
Cn1c2c(c(=O)n(C)c1=O)C(C(F)(F)F)(C(F)(F)F)N=C(c1ccc(Cl)cc1)N2	tim23-1 inh 58.6, tim10-1 inh 61.1 | tim10-1 conf 58.9 | tim23-1 confirm 50.7
CCc1cccc2c1NC(=O)C21N2CCCC2C(C(=O)c2ccc3ccccc3c2)C12C(=O)Nc1ccccc12 (stereo not given)	TIM10 inh 69.1, tim23-1 inh 50.6, tim10-1 inh 64.8 | tim10-1 conf 70.1 | TIM10 conf 70.8 | tim23-1 confirm 60.8
Cc1ccc(S(=O)(=O)N(c2nc(N(C)C)nc(N(C)C)n2)n2cnnc2)cc1	none
O=C(CSCc1ccccc1)N=Nc1c(O)[nH]c2ccccc12	none
O=C(NC12CC3CC(CC(C3)C1)C2)C12CC3CC(C1)CC(n1cnc(Cl)n1)(C3)C2	TIM10 inh 45.9, tim23-1 inh 60.2, tim10-1 inh 65.3 | tim10-1 conf 52.7 | TIM10 conf 45.5 | tim23-1 confirm 50.1
O=C(NCC1OCCc2ccccc21)c1cc(COc2ccc(F)cc2Cl)on1 (stereo not given)	none
Cc1ccc(N=CC2=C(O)CC(c3ccc(Cl)cc3)CC2=O)cc1 (stereo not given)	none
OCC(O)/C=N/Nc1nc(Nc2ccccc2)nc(Nc2ccccc2)n1 (stereo not given)	TIM10 inh 45.5, tim23-1 inh 53.9, tim10-1 inh 49.8 | tim10-1 conf inactive | TIM10 conf 45.4 | tim23-1 confirm 48.0
O=C(O)CN1C(=O)/C(=C/C=C/c2ccccc2)SC1=S	none
Cc1ccc(/C(N)=N/OC(=O)c2cccs2)cc1	TIM10 inh 80.3, tim23-1 inh 73.2, tim10-1 inh 47.8 | tim10-1 conf 60.1 | TIM10 conf 88.1 | tim23-1 confirm inactive
COc1ccccc1NC(=S)N/N=C/c1cccc(C)c1	none
Fc1ccc(Sc2nc(-c3ccccc3)nnc2C(F)(F)F)cc1	tim23-1 inh 59.5, tim10-1 inh 60.3 | tim10-1 conf 35.8 | tim23-1 confirm 55.4
COc1cc(N=Nc2ccc3ccccc3c2)ccc1O	PfHsp90 set2 109.9, tim23-1 inh 62.6, tim10-1 inh 40.7 | tim10-1 conf inactive | tim23-1 confirm inactive
Cn1c(SCC(=O)N2CCCC2)nnc1-c1cnccn1	none
Cc1c(Cl)sn(-c2ccc(Cl)cc2)c1=O	PfHsp90 set2 110.9, TIM10 inh 97.2, tim23-1 inh 55.3, tim10-1 inh 96.4 (no result: Rce1 inh) | tim10-1 conf 98.2 | TIM10 conf 99.5 | tim23-1 confirm 99.3
COc1cc(C(=O)N=c2sccn2C)c([N+](=O)[O-])cc1OC	none
O=C(Nc1ccccc1C(=O)Nc1ccncc1)c1ccccc1	none
O=C(COc1ccc(Cl)cc1Cl)Nc1ccccn1	tim23-1 inh 57.9, tim10-1 inh 46.5 (no result: Rce1 inh) | tim10-1 conf 48.6 | tim23-1 confirm 47.2
Cc1ccc(Nc2cc(C)nc(-c3ccccc3O)n2)cc1	TIM10 inh 52.9, tim10-1 inh 58.5 (no result: PfHsp90 set2) | tim10-1 conf 58.5 | TIM10 conf 47.6
O=C1C=C(Nc2ccccc2)C(=O)c2ccccc21	none
COc1ccccc1C/C(N)=N/OC(=O)COc1cc(C)cc(C)c1C	TIM10 inh 73.4, tim23-1 inh 78.0, tim10-1 inh 64.9 | tim10-1 conf 70.0 | TIM10 conf 67.8 | tim23-1 confirm 80.8
Fc1cccc(NC(=S)NCCc2ccccc2)c1	none (no result: Rce1 inh)
O=C(CSCc1cccc(Br)c1)N=Nc1c(O)[nH]c2ccccc12	tim23-1 inh 53, tim10-1 inh 45 (no result: PfHsp90 set2) | tim10-1 conf inactive | tim23-1 confirm 59
Cc1ccc(/C(N)=N/OC(=O)C23CC4CC(CC(C4)C2)C3)cc1	TIM10 inh 84.8, tim23-1 inh 79.7, tim10-1 inh 58.3 (no result: PfHsp90 set2) | tim10-1 conf 41.6 | TIM10 conf 85.7 | tim23-1 confirm 67.4
CC[C@]12C(=O)N(C)C[C@H]([C@@H]3C(=O)N(Cc4ccccc4)C(=O)[C@@H]31)N2C(=O)c1ccc(C(C)(C)C)cc1	none (no result: TIM10 inh, tim23-1 inh, Rce1 inh, tim10-1 inh)
